Compounds with a hit are over-represented: about 9% of the library has one in this group of screens.
IMPase inh – qHTS Assay for Identifying the Cell-Membrane Permeable IMPase Inhibitors | Inositol monophosphatase 1 (Rattus norvegicus), P97697 | CHO-M1 cells, IP1 accumulation, HTRF TR-FRET ratio | inhibition (IP1 accumulation), % at 46.1 µM | 120,000 tested, under 10 active; active = well fitted curve in the direction sought with a large enough effect in the signal ratio, not every such curve was filed as active; inconclusive = small, poorly fitted or top-dose-only effect, or a change in a side signal; inactive = no such curve, though single readings can be large or run the other way; the % refers to the signal ratio;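 note: cells stimulated with carbachol in lithium chloride buffer; plate controls were DMSO basal wells for no effect and reference inhibitor wells for full effect; higher means more IMPase inhibition seen as more IP1 and lower FRET ratio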
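CHO-M1 cells (CHO stably expressing M1 receptor), compound up to 46 uM final, stimulated with carbachol (50 uM as added) in buffer with 50mM LiCl, pH 7.4, 30 min at 37C. Cytosolic IP1 read by TR-FRET; AC50 from Hill fits.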
ALDH1A1 block – qHTS Assay for Inhibitors of Aldehyde Dehydrogenase 1 (ALDH1A1); Aldehyde dehydrogenase 1A1 (Homo sapiens), P00352; Purified ALDH1A1, NADH fluorescence, propionaldehyde substrate; Potency, µM (titrated, usually from 75.3 µM), inactives show at the top dose activity, negative = inhibition, hits mostly inhibitors; actives 7.3% (n = 220,000); AID 1030, 2008;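 note: potency is the fitted concentration of half-maximal effect; plate controls were no enzyme wells and a reference inhibitor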
Target sequence (P00352 whole entry, looked up): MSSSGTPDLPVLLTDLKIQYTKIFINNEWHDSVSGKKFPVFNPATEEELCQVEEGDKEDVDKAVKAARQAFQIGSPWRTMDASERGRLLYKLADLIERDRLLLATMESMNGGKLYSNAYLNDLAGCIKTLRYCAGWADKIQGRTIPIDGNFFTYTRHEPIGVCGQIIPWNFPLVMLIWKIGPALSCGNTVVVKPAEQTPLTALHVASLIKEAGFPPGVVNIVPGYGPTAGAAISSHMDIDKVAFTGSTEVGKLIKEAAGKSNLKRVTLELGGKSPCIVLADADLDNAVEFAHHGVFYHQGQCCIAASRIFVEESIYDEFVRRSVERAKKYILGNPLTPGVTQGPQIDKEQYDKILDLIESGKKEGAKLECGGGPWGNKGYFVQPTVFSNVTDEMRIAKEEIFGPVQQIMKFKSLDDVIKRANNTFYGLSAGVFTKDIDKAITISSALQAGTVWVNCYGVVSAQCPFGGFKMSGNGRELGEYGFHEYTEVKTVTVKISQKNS
HPGD block – qHTS Assay for Inhibitors of HPGD (15-Hydroxyprostaglandin Dehydrogenase); 15-hydroxyprostaglandin dehydrogenase [NAD(+)] (Homo sapiens), P15428; purified HPGD, NADH fluorescence kinetic, PGE2 substrate; Potency, µM, for the others: at the highest dose activity change, negative = inhibition, actives largely listed as inhibitors; actives 4.3% (n = 150,000); AID 894, 2007; note: potency is the fitted concentration of half-maximal effect
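20 nM HPGD preincubated 15 min at room temperature with compound in 50 mM Tris-HCl pH 8, 0.01% Tween 20. Started with 1 mM NAD+ and 30 uM prostaglandin E2; NADH fluorescence (360/450 nm) read 5 times over 30-s intervals, last minus first.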
Starred values were filed as active, the others as inactive; ? = inconclusive; nt = no result shown; [ ] = another dose, or the depositor's remark. Unless noted, calls come from the whole dose curve; as a rule, active = well fitted inhibition curve with a large enough effect (not every such curve was filed as active); inconclusive = small, poorly fitted or top-dose-only effect, or another doubt; inactive = no such curve, though single readings can be large or run the other way. Unless noted, % is set by controls: 0 for no effect and ±100 for the full control effect.

SMILES | IMPase inh | ALDH1A1 block | HPGD block
COc1ccc(CCNC(=O)c2cc(-c3ccco3)on2)cc1OC | nt | -8.8% | nt
CCn1nc(C)c(CNC(=O)CCc2nnc(Cc3c[nH]c4ccccc34)o2)c1C | nt | 5.3% | nt
Cc1ccc(S(=O)(=O)Nc2cc(C)nn2-c2ccccc2)cc1 | 0.8 | 25.1µM* | -6.8%
CCOC(=O)[C@H](N)/C=C(\C)CP(=O)(O)O | -9.6 | 0.5% | -1.0%
O=C(/C=C/NNC(=O)c1ccccc1)c1ccccc1 | 5.9 | -8.6% | -28.7%
CC(C)c1ccc(S(=O)(=O)N2CCN(C(=S)NCc3ccco3)CC2)cc1 | nt | -1.7% | 28.2µM*
Cc1nn2c(CN(C(=O)COc3ccccc3)c3ccccc3)nnc2c2ccccc12 | nt | 11.2µM* | -22.1%
CCOc1ccc(C(=O)Cc2ccc3oc(C(=O)O)cc3c2)c(O)c1 | 5.4 | ? | 7.94µM*
CC(=O)Nc1ccc(C(=O)CCl)cc1 | nt | 0.0447µM* | -12.0%
Cc1ccc2nc(SCC(=O)NCc3ccco3)[nH]c2c1 | -3.1 | 9.5% | -14.2%
COc1ccc(N=CC2=C(O)CC(C)(C)CC2=O)cc1 | 14.1 | 7.94µM* | -4.8%
CN(CC(=O)Nc1ccc(F)cc1)CC(=O)Nc1ccc(F)c(F)c1F | nt | 3.5% | nt
O=S(=O)(c1cccc(C(F)(F)F)c1)N(CCCN1CCOCC1)Cc1cccs1 | 6.9 | 12.6µM* | -4.0%
CCCN=Cc1sc2ccc(OCC)cc2c1O | -1.1 | ? | ?
Cc1ccc(C)c(NC(=S)NC(NC(=O)OCc2ccccc2)C(Cl)(Cl)Cl)c1 (stereo unspecified) | nt | -10.5% | -5.8%
O=C(O)C1C2C=CC(C2)C1C(=O)NCc1ccco1 (stereo unspecified) | nt | -0.4% | nt
O=c1c2c3c(sc2ncn1/N=C/c1ccccc1)CCCC3 | -5.7[0.369 µM] | 11.2µM* | 0.1%
CC(C)(C)c1ccc(S(=O)(=O)Nc2ccccn2)cc1 | nt | 31.6µM* | nt
Cc1nc(-c2ccc(NS(=O)(=O)c3ccccc3)cc2)cs1 | nt | 5.5% | nt
CS(=O)(=O)N(CC(=O)N1CCc2ccccc2C1)c1ccc2c(c1)OCO2 | 22.9 | -12.7% | -14.1%
N[C@@H](C(=O)O)c1ccc(C(=O)O)c(O)c1 | -7.1 | ? | ?
C[C@H](CCC(=O)NN)[C@@H]1CC[C@@H]2[C@H]3CC[C@H]4C[C@@H](O)CC[C@@]4(C)[C@@H]3CC[C@]21C | nt | -8.3%[13.5 µM] | -8.7%
COc1cc(CNc2ccc3[nH]c(=O)[nH]c3c2)cc(Br)c1OCC(=O)NC(C)(C)C | 10.0 | 0.316µM* | ?
Cc1cccc(NC(=O)CCn2ccnc2C)c1 | 3.5 | ? | -2.4%
O=C(NC1CC1)C1=C[C@@H](c2csc3ccccc23)C[C@@H](OCc2ccc(CO)cc2)O1 | nt | -0.2% | nt
SMILES | IMPase inh | ALDH1A1 block | HPGD block
Cn1c(SCC(=O)Nc2sc3c(c2C#N)CCC3)nnc1C1COc2ccccc2O1 (stereo unspecified) | 4.4 | 14.3% | -7.4%
COc1cc2c(c(OC)c1OC)-c1ccc(OC)c(=O)cc1[C@H](NC(C)=O)CC2 | 4.6 | -2.5% | -1.9%
Cc1noc(C)c1C(=O)N1CCC2(CC1)CN(C(=O)Nc1cccc(F)c1)C2 | nt | 5.2% | -13.0%
O=C(c1cccc(S(=O)(=O)NCc2ccccc2)c1)N1CCCC1 | nt | 1.5% | nt
Nc1ccc(C(=O)c2cccs2)cn1 | nt | 0.9% | nt
O=C(Cc1ccccc1)c1nnc(-c2ccccc2)o1 | nt | 8.91µM* | nt
CN(c1ccc(C(=O)N2CCCCC2)cc1)S(=O)(=O)c1ccccc1 | 11.3 | 1.8% | 0.447µM*
O=C1CCCN1c1ccc(S(=O)(=O)Oc2cccc(Cl)c2)cc1[N+](=O)[O-] | 2.7 | -11.1% | -20.1%
COc1cccc(NC(=O)CCSc2nnc3scc(-c4ccccc4)n23)c1 | nt | -4.8% | -12.5%
